Hits are enriched below; roughly 21% of the tested compounds scored in any of these assays.
Shiga inhibitor – inhibitors of Shiga toxin in Vero cells. Vero cells, Shiga toxin protein synthesis inhibition reporter. inhibition, % at 38.7 µM. hit rate 9.2% among 290,000; in the data active = inhibition mostly above about 28%, no sharp cut-off; inactive = mostly below about 43%
CHX counter – affects cycloheximide protein synthesis inhibition readout, counter-screen | cell reporter, cycloheximide protein synthesis inhibition counterscreen | max response, % | hit rate 12% among 300,000; in the data active = max response mostly above about 13%, no sharp cut-off; inactive = mostly below about 14%; note: read at 38.3 µM for the half of the compounds with a filed dose
Pf growth 96h – P. falciparum growth inhibition at 96 hour, primary screen for plastid delayed-death inhibitors. P. falciparum luciferase reporter growth, 96 h. Potency, µM (highest dose often 28.7 µM), usual class: inhibitors. hit rate 6.9% among 320,000
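Plates of compound plus infected erythrocytes (2% hematocrit, 0.05% parasitemia final) incubate 96 hours, 37 C, 5% CO2. Detection reagent added; reduced luminescence from the parasites' luciferase reporter flags inhibition.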
NS1 inh – inhibitors of influenza NS1 protein function; hit rate 0.4% among 270,000; Potency, µM (highest dose often 46.1 µM); calls by dose curve; note: actives are rising curves; nearly all actives have a fitted effect of over 50% in size
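Growth recovery, yeast-based: influenza A NS1 expressed in S. cerevisiae causes slow growth, and suppressors are detected by OD600. The parent strain without NS1 is used as positive control.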
Pf growth 48h – inhibits P. falciparum growth in the first generation, 48 h. P. falciparum luciferase growth in erythrocytes, 48 h. Potency, µM (doses to about 28.7 µM), usual class: inhibitors. hit rate 5.9% among 310,000. AID 504832
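Here the parasites carry a stable luciferase gene and grow inside erythrocytes in Albumax-based RPMI medium with compound for one erythrocytic cycle. Activity is scored as loss of luminescent signal.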
Each line names hits and unclear results; the compound was inactive in the other large screens. Unless noted, calls come from the whole dose curve; as a rule, active = well fitted inhibition curve with a large enough effect; inconclusive = small, poorly fitted or top-dose-only effect, or another doubt; inactive = no such curve, though single readings can be large or run the other way.

CCN(C(=O)COC(=O)Cc1c[nH]c2ccccc12)c1c(N)n(Cc2ccccc2)c(=O)[nH]c1=O	none (no result: Shiga inhibitor, CHX counter, NS1 inh)
COc1cc(/C=N/NC(=O)c2ccccc2)ccc1O	Shiga inhibitor 60.1, CHX counter 25.8
CCOC(=O)/C(C#N)=C\N(C)C	none
CCOC(=O)C1CCCc2c1[nH]c1c(C(N)=O)cccc21 (stereo not given)	none (no result: Pf growth 48h)
CCS(=O)(=O)NCc1ccc2c(c1)cc(C)n2C	Pf growth 96h 6.6µM, Pf growth 48h inconclusive
COc1ccc(N2CCN(C(=O)C3Cc4ccccc4CN3C(=O)c3ccccc3)CC2)cc1 (stereo not given)	Shiga inhibitor 71, CHX counter 61, Pf growth 96h inconclusive, Pf growth 48h inconclusive (no result: NS1 inh)
NC(=O)c1ccccc1OCC(=O)Nc1ccc2c(c1)OCCO2	none (no result: Shiga inhibitor, CHX counter, NS1 inh)
COc1ccc(/C=N/Nc2ccccc2)cc1Cn1nc(C)c([N+](=O)[O-])c1C	Pf growth 96h inconclusive (no result: Pf growth 48h)
c1ccc(COCCCc2cnc[nH]2)cc1	none (no result: Pf growth 96h, NS1 inh, Pf growth 48h)
COc1ccccc1NC(=O)C(C)OC(=O)c1cccc(-n2cnnn2)c1 (stereo not given)	Pf growth 48h inconclusive (no result: Shiga inhibitor, CHX counter, NS1 inh)
CCN(CC)S(=O)(=O)c1ccc(N2CCCCC2)c(C(=O)Nc2ccccc2N2CCOCC2)c1	Pf growth 96h 4.15µM (no result: Pf growth 48h)
CC(NC(=O)c1cc([N+](=O)[O-])cc([N+](=O)[O-])c1)c1ccc(-n2ccnc2)cc1 (stereo not given)	Pf growth 96h 0.93µM, NS1 inh inconclusive, Pf growth 48h 1.5µM
COCCC(=O)N1CCC(Oc2ccc(C(=O)NCCc3cnn(C)c3)cc2)CC1	none
Cc1ncsc1C(=O)Nc1nc2c(s1)CC(C)CC2 (stereo not given)	Shiga inhibitor 82, CHX counter 27 (no result: Pf growth 96h, Pf growth 48h)
CCCN(C(=O)CCNC(=O)c1ccc(Cl)cc1)c1c(N)n(Cc2ccccc2)c(=O)[nH]c1=O	none (no result: Shiga inhibitor, CHX counter, NS1 inh)
Cc1ccc(NC(=O)c2ccc(NCCCN3CCC(C)CC3)c([N+](=O)[O-])c2)c(C)c1	Pf growth 96h inconclusive, Pf growth 48h 3.29µM
O=C(COc1ccc(Br)cc1)N1CCOCC1	Pf growth 96h inconclusive
CCc1cc2c(=O)c(-c3ccc4c(c3)OCCO4)coc2cc1OC(=O)c1ccco1	Shiga inhibitor 93, CHX counter 38 (no result: Pf growth 96h)
CC1(C)Cc2ccccc2-c2nnc(SCc3ccccc3)n21	CHX counter 11, Pf growth 48h inconclusive
Cc1csc(SC(C)C(=O)Nc2ccc3c(c2)OCCO3)n1 (stereo not given)	CHX counter 29.4 (no result: NS1 inh)
C1CSC2(N1)C1CC3CC(C1)CC2C3 (stereo not given)	none
Cn1cc(C(=O)NCc2ccc(Cl)cc2)c(=O)c2cc(S(=O)(=O)N3CCOCC3)ccc21	Pf growth 48h inconclusive
CCCSCCCNC(=O)c1ccccc1NC(=O)C1=CSCCO1	Pf growth 96h 13µM
O=C(CN1CCCCCC1)Nc1ccc(Br)cc1	CHX counter 24, Pf growth 96h inconclusive (no result: Pf growth 48h)
O=C(CSCc1ccccc1)Nc1cccc(F)c1	Shiga inhibitor 76.6, CHX counter 38.1, Pf growth 96h inconclusive
COc1cc(/C=N/NC(N)=S)cc(Br)c1OCc1ccccc1F	none
Cc1cccc(N2CN(Cc3cccnc3)CNC2=S)c1C	CHX counter 15
CC1(C)CC(=O)C=C(c2cccc(O)c2)C1=O	Pf growth 96h inconclusive (no result: Shiga inhibitor, CHX counter, NS1 inh)
CCOC(=O)C1CCN(CC(=O)Nc2c(C(=O)OC)[nH]c3cccc(Cl)c23)CC1	none
COc1ccc(/C=C/C(=O)N(C)C2CCCCC2)cc1Br	Shiga inhibitor 78, CHX counter 26
CCCCOc1ccc(N2CC(C(=O)NCc3ccco3)CC2=O)cc1 (stereo not given)	NS1 inh inconclusive
O=C(NC1CC2CCC(C1)N2C(=O)NCc1ccccc1)NC12CC3CC(CC(C3)C1)C2 (stereo not given)	Pf growth 48h inconclusive
O=C(CS(=O)(=O)c1ccc2ccccc2c1)N1CCCCCC1	Shiga inhibitor 51.4, CHX counter 44.3, Pf growth 96h inconclusive (no result: NS1 inh)
CCn1cnc2c1c(=O)n(Cc1csc(-c3ccccc3)n1)c(=O)n2Cc1ccccc1	Pf growth 48h inconclusive
COc1cccc(/C=N/NC(=O)c2ccc(=O)n(C)c2)c1O	Pf growth 48h inconclusive
COc1ccccc1C(=O)NC(=Nc1nc2ccccc2o1)NC(=O)c1ccccc1OC	Shiga inhibitor 21.9, CHX counter 16.9, Pf growth 48h inconclusive
COC(=O)C(Cc1ccccc1)NC(=O)CNC(=O)c1ccc(Br)cc1 (stereo not given)	none
CCOc1ccc(N2CC(C(=O)Nc3ccc4c(c3)OCCO4)CC2=O)cc1 (stereo not given)	Shiga inhibitor 62, CHX counter 50
C#CCOCCOCCOCCNc1nc(N2CCN(C(=O)C(Cc3cc4ccccc4[nH]3)n3cc(C(N)C(C)CC)nn3)CC2)nc(N2CCN(C(=O)C(Cc3cc4ccccc4[nH]3)n3cc(C(N)C(C)CC)nn3)CC2)n1 (stereo not given)	Pf growth 96h 4.1µM, Pf growth 48h inconclusive
O=C(Cn1nnc(-c2ccc3c(c2)OCO3)n1)NCc1ccccc1	none

High-throughput results from PubChem BioAssay.
